In ChEMBL document CHEMBL1201862, “PubChem BioAssay data set” (2004):
The campaign covered roughly 400,000 compounds. About 2,100 (0.53%) were called active. Not shown: some 14% with an inconclusive outcome. No rule for the calls is given here. The entries come from a sample that favours actives as a whole.

molecular target: Ataxin-2 (Homo sapiens) (UniProt Q99700); assay: qHTS for Inhibitors of ATXN expression.; assay type: functional
Sequence (Q99700 whole entry): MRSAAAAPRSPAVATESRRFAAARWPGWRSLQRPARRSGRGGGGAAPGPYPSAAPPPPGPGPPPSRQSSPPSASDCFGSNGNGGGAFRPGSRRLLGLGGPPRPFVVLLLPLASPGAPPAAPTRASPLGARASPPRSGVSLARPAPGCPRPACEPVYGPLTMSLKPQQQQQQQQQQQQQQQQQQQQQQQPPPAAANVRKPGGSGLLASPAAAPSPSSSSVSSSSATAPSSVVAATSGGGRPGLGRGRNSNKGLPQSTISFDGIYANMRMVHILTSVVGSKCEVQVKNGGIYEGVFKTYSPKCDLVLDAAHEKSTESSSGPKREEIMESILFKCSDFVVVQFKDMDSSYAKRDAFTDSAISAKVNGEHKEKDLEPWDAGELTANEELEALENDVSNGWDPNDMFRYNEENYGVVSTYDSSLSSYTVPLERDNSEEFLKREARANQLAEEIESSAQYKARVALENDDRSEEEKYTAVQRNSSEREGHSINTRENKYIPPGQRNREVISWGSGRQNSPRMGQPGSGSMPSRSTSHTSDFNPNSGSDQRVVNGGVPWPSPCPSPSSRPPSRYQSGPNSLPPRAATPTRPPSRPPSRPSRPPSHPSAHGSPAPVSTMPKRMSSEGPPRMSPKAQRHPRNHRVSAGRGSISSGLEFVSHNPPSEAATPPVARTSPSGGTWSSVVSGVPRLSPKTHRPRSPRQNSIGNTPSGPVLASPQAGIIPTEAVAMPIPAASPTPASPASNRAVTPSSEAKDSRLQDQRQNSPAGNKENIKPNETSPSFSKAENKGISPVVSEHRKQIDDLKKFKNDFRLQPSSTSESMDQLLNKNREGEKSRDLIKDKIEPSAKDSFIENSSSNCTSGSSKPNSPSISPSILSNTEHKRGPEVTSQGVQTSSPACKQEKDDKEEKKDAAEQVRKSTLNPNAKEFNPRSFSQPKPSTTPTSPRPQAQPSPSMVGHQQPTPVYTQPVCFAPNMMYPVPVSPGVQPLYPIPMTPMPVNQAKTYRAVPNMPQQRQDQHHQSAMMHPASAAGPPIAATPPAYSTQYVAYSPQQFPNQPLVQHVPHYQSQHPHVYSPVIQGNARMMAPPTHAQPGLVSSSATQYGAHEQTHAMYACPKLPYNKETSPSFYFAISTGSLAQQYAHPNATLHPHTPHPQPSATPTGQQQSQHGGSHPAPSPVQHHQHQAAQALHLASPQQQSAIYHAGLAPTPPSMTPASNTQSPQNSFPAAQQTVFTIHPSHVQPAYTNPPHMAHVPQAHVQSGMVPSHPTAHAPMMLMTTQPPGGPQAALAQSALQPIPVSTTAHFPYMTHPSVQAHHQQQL

Row | Structure (SMILES) | Potency
1 | C/C(=N\NC(=O)COc1ccc([N+](=O)[O-])cc1)c1ccco1 | inactive
2 | O=C1CC(c2cccc(Br)c2)C2=C(COC2=O)N1 (stereo not drawn) | inactive
3 | COc1cc(Br)cc(/C=N/NC(=O)Cc2ccccc2)c1O | inactive
4 | CCN(CC)CC(C)CNC(=O)c1cc(-c2ccc(Br)s2)nc2ccccc12 (stereo not drawn) | 14.1 µM (active)
5 | CN1CCN(c2nc(-c3ccc(Cl)cc3)nc3ccccc23)CC1 | inactive
6 | Cc1cc(Nc2cccc(O)c2)c2cccc(Br)c2n1 | 8.91 µM (active)
7 | O=C(Nc1ccc(F)cc1F)c1cc(Cl)sc1Cl | inactive
8 | COc1ccc(Cl)cc1NC(=O)C(OC)c1ccccc1 (stereo not drawn) | inactive
9 | CCCCNc1c(-c2ccc(SC3CCCCC3)cc2)nc2cnccn12 | inactive
10 | Nc1c(N(CCC2=CCCCC2)C(=O)COc2ccc(F)cc2Cl)c(=O)[nH]c(=O)n1Cc1ccccc1 | 11.9 µM (active)
11 | COc1cc(/C=C2\Oc3cc(O)ccc3C2=O)ccc1O | inactive
12 | COc1cc(/C=C2\C(=N)N3N=C(CC(=O)N4CCCCC4)SC3=NC2=O)cc(OC)c1O | inactive
13 | O=C(Cn1ncc(Cl)c(Cl)c1=O)N1CCc2ccccc21 | 7.52 µM (active)
14 | COc1cc(OC)cc(C(=O)NC(C(=O)NCCc2ccccn2)C(C)C)c1 (stereo not drawn) | inactive
15 | COc1ccc(C(=O)COc2ccccc2C#N)cc1 | inactive
16 | O=C(NN/C=C1/C(=O)N(c2ccc(Cl)cn2)C(=O)c2ccccc21)C1CC1 | inactive
17 | C=CC[C@@H](CC(=O)NCCO)C(=O)N[C@H](COC(=O)[C@@H](CC=C)Cc1ccc(F)cc1)Cc1c[nH]c2ccccc12 | 35.5 µM (active)
18 | O=C(O)CSCC(=O)NCc1csc2ccc(Cl)cc12 | inactive
19 | N#C/C(=C\c1cc(Cl)cc(Cl)c1O)C(=O)NC1CCCCC1 | inactive
20 | CCOC(=O)c1ccc(NC(=O)CC2C(=O)N(c3ccccc3)C(=O)N2Cc2ccc(C)cc2)cc1 (stereo not drawn) | 22.4 µM (active)
21 | CC(=O)c1sc2nc(-c3ccc(C)cc3)c3c(c2c1N)CCCC3 | inactive
22 | Cc1ccc(S(=O)(=O)N(Cc2ccccc2)c2ccccc2C(=O)N2CCCCC2)cc1 | 31.6 µM (active)
23 | Cc1noc(/C=C/Nc2ccc(F)cc2F)c1[N+](=O)[O-] | inactive
24 | CCOC(=O)C1=C(C)NC(=O)NC1c1ccc(N2CCC(c3ccccc3)=N2)cc1 (stereo not drawn) | inactive
25 | COc1ccccc1CCn1cnc(Cc2ccccc2)c1C(C)C | 39.8 µM (active)

Row | Structure (SMILES) | Potency
26 | CCOC(=O)c1c(-c2ccc(C)o2)csc1NC(=S)NC(=O)N(C)C | 39.8 µM (active)
27 | O=C1C2C(c3ccccc3)CC=CC2[C@H](c2ccc(C(F)(F)F)cc2)N1Cc1ccccc1 (stereo partly drawn) | 15.8 µM (active)
28 | CC(=O)OCCCNc1cc(Sc2nc3ccccc3s2)c2nonc2c1[N+](=O)[O-] | 12.6 µM (active)
29 | COc1ccccc1CCn1c(N)c(C#N)c2nc3ccccc3nc21 | inactive
30 | CCCN(CCC)c1ccc(/C=C/c2ccc3cc(OCC)ccc3n2)cc1 | inactive
31 | CCOC(=O)/C(=C\C=C1/Sc2ccccc2N1CC)C(C)=O | inactive
32 | COc1cc2oc3cc(C#Cc4ccc(N)cc4)ccc3c(=O)c2cc1OC | inactive
33 | CCCn1c(SCC(=O)NCCCN2CCCC2=O)nc2ccccc2c1=O | inactive
34 | Cc1cccc2c1-c1sc(C(=O)Nc3nccs3)cc1CO2 | inactive
35 | Cc1[nH]c2ccccc2c1C(c1ccccc1)c1cccs1 (stereo not drawn) | 39.8 µM (active)
36 | COCCNc1cc(C)nc2cc(-c3ccc(C)cc3)nn12 | inactive
37 | CCCOc1ccc(-c2nn(-c3ccccc3)cc2/C=C2\SC(N)=NC2=O)cc1 | inactive
38 | COc1cc(/C=C/C=C2/CC/C(=C/C=C/c3ccc(O)c(OC)c3)C2=O)ccc1O | 13.4 µM (active)
39 | N#Cc1nc(-c2cccc3ccccc23)oc1NCC1CCCO1 (stereo not drawn) | inactive
40 | Cc1ccsc1C(=O)Nc1ccc(O)c(-c2nc3ccccc3s2)c1 | inactive
41 | COc1ccccc1C(=O)CSc1ccccn1 | inactive
42 | CC(C)CC1C(=O)N(Cc2cn(CCC3OCCO3)nn2)CCS(=O)(=O)N1Cc1ccc(-c2ccc(F)cc2)cc1 (stereo not drawn) | 35.5 µM (active)
43 | CCc1cc(=O)oc2cc(C)cc(O)c12 | inactive
44 | CCCOC(=O)c1c(NC(=O)c2nc3ncccn3n2)sc(C(N)=O)c1C | inactive
45 | O=C(Cn1c2ccccc2c(=O)c2ccccc21)N/N=C/c1ccc(N2CCCC2)c([N+](=O)[O-])c1 | 39.8 µM (active)
46 | CC(C)NS(=O)(=O)c1ccc(NC(=O)C(C)OC(=O)C2CCC2)cc1 (stereo not drawn) | inactive
47 | COCCN1C=C(C(=O)OC)C(c2ccc(Cl)cc2)C(C(=O)OC)=C1 | inactive
48 | COc1ccccc1/C=C/c1nc(C#N)c(N(C)C)o1 | inactive
49 | COc1ccc(OC)c(NC(=O)COC(=O)c2ccc(OC)c(S(=O)(=O)N3CCOCC3)c2)c1 | inactive
50 | COc1ccc(N2C(=O)CC(Nc3ccc(C(=O)O)cc3)C2=O)cc1OC (stereo not drawn) | inactive

Row | Structure (SMILES) | Potency
51 | CCOc1ccc(C2=CC(c3cc(Br)ccc3F)n3ncnc3N2)cc1Cl (stereo not drawn) | inactive
52 | Fc1ccc(Br)cc1C1C=C(c2ccc(Br)cc2)Nc2ncnn21 (stereo not drawn) | inactive
53 | Cc1cccnc1Nc1nc(-c2ccccn2)cs1 | 0.794 µM (active)
54 | Cc1[nH]n(-c2ccccc2)c(=O)c1N=Nc1c(O)cc(S(=O)(=O)N(C)C)c2ccccc12 | 4.47 µM (active)
55 | COc1ccccc1C(=O)N(Cc1cc2cc3c(cc2nc1N(C)C)OCO3)CC1CCCO1 (stereo not drawn) | inactive
56 | CCC(/C=C1\Sc2ccc(OC)cc2N1CCO)=C\c1sc2ccc(OC)cc2[n+]1CCO | 17.8 µM (active)
57 | CC1(C)C/C(=N\O)C(C(O)c2cccc([N+](=O)[O-])c2)C(C)(C)N1 (stereo not drawn) | inactive
58 | COc1ccc(Cl)cc1N(CC(=O)N(C)C)S(=O)(=O)c1ccc(C)c([N+](=O)[O-])c1 | inactive
59 | COCCNC(=O)c1c(N)n(-c2ccccc2)c2nc3ccccc3nc12 | inactive
60 | COC(=O)[C@@H]1CCCN1C(=O)c1cnn(-c2ncc3c(n2)-c2ccccc2CCC3)c1C1CC1 | inactive
61 | O=C(/C=C/c1cn(CC(O)CN2CCCCCC2)c2ccccc12)c1ccc(Br)cc1 (stereo not drawn) | inactive
62 | CCCCc1cc(=O)oc2cc(OCC(=O)Nc3cccnc3)c(Cl)cc12 | inactive
63 | COc1cc(N(C(C)=O)c2ccc(O)cc2)c2ncccc2c1 | inactive
64 | COc1cc2c(cc1OC)C(SC)=NC1(CCCC1)C2 | 35.5 µM (active)
65 | NC(Cc1ccc(C(F)(F)F)cc1)c1csc(NC(=O)Nc2ccccc2Oc2ccccc2)n1 (stereo not drawn) | 39.8 µM (active)
66 | CCCCn1c(SCCN2CCCCC2)nc2c1c(=O)n(C)c(=O)n2C | inactive
67 | CCO/C=C1/C(=O)N(c2ccc(OC)cc2)C(=O)c2ccccc21 | inactive
68 | O=C1c2cccc3c([N+](=O)[O-])ccc(c23)C(=O)N1c1ccccn1 | inactive
69 | COc1ccccc1/N=c1\oc2cc(O)ccc2cc1C(N)=O | inactive
70 | Cc1cccc(NC(=O)CSc2cccc3cccnc23)c1 | 44.7 µM (active)
71 | COc1ccccc1C1C=C(c2ccc(C(C)C)cc2)Nc2nnnn21 (stereo not drawn) | inactive
72 | O=C(/C=C/c1ccc(Cl)c([N+](=O)[O-])c1)c1ccc(O)cc1 | 28.2 µM (active)
73 | CCN1CCN(C(CC(C)C)c2nnnn2CS(=O)(=O)c2ccc(C)cc2)CC1 (stereo not drawn) | inactive
74 | Nc1c(C(=O)Nc2ccccc2F)sc2nc(-c3cccnc3)ccc12 | inactive
75 | COc1ccc(C2CC(c3ccc(OC)cc3OC(C)=O)=NN2C(=O)c2ccccc2)cc1 (stereo not drawn) | inactive

Row | Structure (SMILES) | Potency
76 | CC(NC(=O)c1cc2c(=O)n3ccccc3nc2n(C(C)C)c1=N)c1ccccc1 (stereo not drawn) | inactive
77 | COc1ccc(S(=O)(=O)N2CCN(C(=O)c3cc4c(s3)CCCC4)CC2)cc1 | inactive
78 | CCOC(=O)C1CCCc2c1[nH]c1ccc(Cl)cc21 (stereo not drawn) | inactive
79 | C/N=c1\scc(C)n1/N=C/c1cc(Br)c(O)c(Br)c1 | inactive
80 | Cc1nc2c(OCc3ccc(OC(F)F)cc3)cccn2c1N(C)C(=O)CCC1CCCC1 | 39.8 µM (active)
81 | Cc1cc(C)c(C(CC(=O)c2cccs2)C(C#N)C#N)c(C)c1 (stereo not drawn) | 31.6 µM (active)
82 | Cc1ccc(F)cc1NC(=O)N1CCCN(c2ccc(C(F)(F)F)cn2)CC1 | inactive
83 | CCOC(=O)c1c(N)n(CCOC(=O)c2cccs2)c2nc3ccccc3nc12 | inactive
84 | Cc1cc(/C=C2/C(=N)N3C(=NC2=O)SN=C3S(C)(=O)=O)c(C)n1-c1ccccc1 | inactive
85 | CC1(C)CCCN(C(=O)c2ccc3c(c2NCCO)C(=O)c2ccccc2C3=O)C1 | 20 µM (active)
86 | COc1cccc(-c2[nH]c(C(=O)NCC3CCCO3)cc3c4ccccc4nc2-3)c1 (stereo not drawn) | 17.8 µM (active)
87 | CC(C)(C)NC(=O)NCc1cccnc1 | inactive
88 | Cc1ccccc1CN(C)C1CCN(C)CC1 | inactive
89 | O=C(O)c1ccc(NS(=O)(=O)c2ccc(N3CCCC3)c([N+](=O)[O-])c2)cc1 | inactive
90 | CC(C)(C)C(=O)/C(=C/c1ccncc1)n1cncn1 | 20 µM (active)
91 | CN(C)c1c2ccccc2nc2c(F)c(F)c(F)c(F)c12 | inactive
92 | O=C1NC2c3c(I)sc(I)c3C(=O)C2O1 (stereo not drawn) | 39.8 µM (active)
93 | COc1ccc(CCC(=O)OCC(=O)Nc2c(C)n(C)n(-c3ccccc3)c2=O)cc1 | inactive
94 | O=C(O)c1ccc(Nc2nc(-c3cc4ccccc4oc3=O)cs2)cc1O | inactive
95 | Cc1nc2c(c(C)nn2-c2ccccc2)c(C)c1C | inactive
96 | Cc1nn2c(NCCN(C)C)c3c(nc2c1-c1ccccc1)CCCC3 | 35.5 µM (active)
97 | CCN1/C(=C/c2ccc3cc(C)ccc3[n+]2C)Sc2ccc3sccc3c21 | 17.8 µM (active)
98 | CCCn1c(O)nnc1SCC(=O)N(C1CCCCC1)C1CCS(=O)(=O)C1 (stereo not drawn) | inactive
